Test results as given in PubChem BioAssay AID1159580 (chemical genetic matrix, 2015).
“And” between values parts separate entries of the source, which are not always exact repeats. Identical values can stand only once. Among all 5,500 compounds or so, about 2,000 (36%) were called active. Roughly 18% stayed inconclusive and do not appear here. Cut-off read from the data, not from the text of the source: active = normalized growth mostly below about 0.91 (no sharp cut-off); inconclusive = no clear call, values can overlap the other calls; inactive = mostly above about 0.92. This is one part of the list.

Assay: chemical genetic growth profiling, strain panel (AID 1159580);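 note: tested at 20 µM; growth read once vehicle control cultures reached saturation at 30 °C; 1 = growth at the plate median or of vehicle wells; lower values mean less growth of the strain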
Details: S. cerevisiae deletion strains, growth OD

Measured: normalized growth

CC(=O)O[C@H]1C[C@@H](OC(C)=O)C(C)(C)C2CC(=O)[C@]3(C)C(CC[C@@]4(C)[C@H](c5ccoc5)OC(=O)[C@H]5O[C@]543)[C@]21C (some centres not stated)
inactive: locus YAL021C, strain ccr4, active compounds read low 0.973 | locus YAL026C, strain drs2, active compounds read low 0.982 | locus YAL030W, strain snc1, active compounds read low 0.989 | locus YBL061C, strain skt5, active compounds read low 0.993 | locus YBR009C, strain hhf1, active compounds read low 0.99 | locus YBR021W, strain FUR4, active compounds read low 0.984 | locus YBR023C, strain chs3, active compounds read low 1.01 | locus YBR171W, strain sec66, active compounds read low 0.999 | locus YBR229C, strain ROT2, active compounds read low 0.999 | locus YBR231C, strain swc5, active compounds read low 1.01 | locus YBR279W, strain paf1, active compounds read low 0.969 | locus YCL011C, strain gbp2, active compounds read low 0.998 | locus YCL016C, strain dcc1, active compounds read low 0.997 | locus YCL029C, strain bik1, active compounds read low 1.01 | locus YCL061C, strain MRC1, active compounds read low 0.99 | locus YCL069W, strain vba3, active compounds read low 0.99 | locus YCR088W, strain abp1, active compounds read low 0.988 | locus YDL005C, strain med2, active compounds read low 0.985 | locus YDL035C, strain GPR1, active compounds read low 0.982 | locus YDL040C, strain nat1, active compounds read low 0.999 | locus YDL074C, strain BRE1, active compounds read low 0.981 | locus YDL101C, strain DUN1, active compounds read low 1.02 | locus YDL185W, strain tfp1, active compounds read low 0.998 | locus YDL192W, strain arf1, active compounds read low 1 | locus YDR001C, strain nth1, active compounds read low 0.976 | locus YDR069C, strain doa4, active compounds read low 0.989 | locus YDR101C, strain arx1, active compounds read low 0.997 | locus YDR137W, strain rgp1, active compounds read low 0.974 | locus YDR159W, strain sac3, active compounds read low 0.973 | locus YDR162C, strain NBP2, active compounds read low 1 | locus YDR195W, strain ref2 0.94 | locus YDR297W, strain sur2, active compounds read low 0.988 | locus YDR318W, strain mcm21, active compounds read low 1.01 | locus YDR334W, strain swr1, active compounds read low 0.983 | locus YDR335W, strain msn5, active compounds read low 0.98 | locus YDR388W, active compounds read low 1.01 | locus YDR392W, strain spt3, active compounds read low 0.997 | locus YDR502C, strain sam2, active compounds read low 1.03 | locus YEL003W, strain gim4, active compounds read low 0.991 | locus YEL037C, strain rad23, active compounds read low 0.988 | locus YEL061C, strain CIN8 (second series), active compounds read low 0.994 | locus YER015W, strain faa2, active compounds read low 0.994 | locus YER016W, strain bim1, active compounds read low 0.991 | locus YER110C, active compounds read low 1.02 | locus YER111C, strain swi4, active compounds read low 1 | locus YER155C, strain BEM2 (second series), active compounds read low 0.992 | locus YER155C, strain BEM2, active compounds read low 1.01 | locus YER167W, strain BCK2, active compounds read low 0.997 | locus YFR010W, strain ubp6, active compounds read low 0.981 | locus YGL078C, strain dbp3, active compounds read low 1.03 | locus YGL086W, strain mad1, active compounds read low 1.01 | locus YGL167C, strain pmr1, active compounds read low 0.997 | locus YGL173C, strain kem1, active compounds read low 0.99 | locus YGL227W, strain vid30, active compounds read low 0.993 | locus YGL240W, strain doc1, active compounds read low 1.01 | locus YGL248W, strain PDE1, active compounds read low 1 | locus YGL253W, strain hxk2, active compounds read low 0.988 | locus YGR078C, strain PAC10, active compounds read low 1.02 | locus YGR135W, strain pre9, active compounds read low 1.06 | locus YGR252W, strain gcn5, active compounds read low 0.994 | locus YHR013C, strain ard1, active compounds read low 0.998 | locus YHR027C, strain rpn1, active compounds read low 0.994 | locus YHR030C, strain SLT2, active compounds read low 0.969 | locus YHR079C, strain IRE1 (second series), active compounds read low 1.02 | locus YHR079C, strain IRE1, active compounds read low 0.966 | locus YHR094C, strain hxt1, active compounds read low 1.02 | locus YHR129C, strain ARP1, active compounds read low 1.01 | locus YHR142W, strain chs7, active compounds read low 1.01 | locus YHR200W, strain rpn10, active compounds read low 1.02 | locus YIL066C, strain RNR3, active compounds read low 0.998 | locus YIL073C, strain SPO22, active compounds read low 1.32 | locus YIL125W, strain kgd1, active compounds read low 1.01 | locus YIR030C, strain dcg1, active compounds read low 1.01 | locus YJL092W, strain hpr5, active compounds read low 0.994 | locus YJL095W, strain BCK1 (second series), active compounds read low 0.996 | locus YJL095W, strain BCK1, active compounds read low 1.04 and 0.973 | locus YJL115W, strain asf1, active compounds read low 0.973 | locus YJL129C, strain trk1, active compounds read low 0.991 | locus YJL134W, strain LCB3, active compounds read low 1 | locus YJL154C, strain vps35, active compounds read low 0.986 | locus YJL164C, strain tpk1, active compounds read low 0.994 | locus YJL166W, strain qcr8, active compounds read low 0.993 | locus YJL168C, strain set2, active compounds read low 1.01 | locus YJL187C, strain SWE1 (second series), active compounds read low 1.02 | locus YJL187C, strain SWE1, active compounds read low 0.988 | locus YJR043C, strain POL32, active compounds read low 0.958 | locus YJR066W, strain TOR1, active compounds read low 0.915
